# Measurements taken from PubChem BioAssay (NCI).
# Several values for one entry are separate records, joined by “and”; a condition that tells them apart may be missing. Equal values may be shown once. Compounds without any hit were thinned out: in the full panel of roughly 83,000, 20% have a hit.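 The test compound was applied at a single concentration to cells in 96-well plates for 48 hours, and percent growth was recorded.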 Activity calls are given as the source filed them.
# Tested on: T-47D breast
# Assay: NCI-60 one-dose screen, 48 h (100 = growth as untreated, 0 = no growth, -100 = all killed)
# Conditions: 10 µM unless noted
# Procedure: Growth inhibition of the T-47D human tumor cell line is measured as a screen for anti-cancer activity. Cells are grown in 96 well plates and exposed to the test compound for 48 hours. Compounds are tested at a single concentration, which is 10^-5 M for most compounds. The reported endpoint is percent growth (GI% or GIPRCNT), where numbers from 0 - 100% represent growth inhibition, and numbers from -100% - 0 represent cell death. For example, a value of 40 represents 60% growth inhibition. A value of 0 means no net growth occurred over the course of the experiment. A value of -40 indicates 40% of cells at the beginning of the experiment died by the end of the experiment. A value of -100 means all cells are dead at the end of the experiment.
# NCI-60 Human Tumor Cell Lines Screen was performed using the standard one-dose NCI protocol, which is described in more detail at https://dtp.cancer.gov/discovery_development/nci-60/default.htm.
# Compounds with GIPRCNT values below 10 were considered active. Activity score was based on GIPRCNT using the following formula: […]
# Score is 0 for GIPRCNT values of 100 or above, 50 for GIPRCNT values of 0, and 100 for GIPRCNT values of -100.
row,Structure (SMILES),growth
1,Cc1c(Cl)c(C)c(Cc2c(C)c(Cl)c(C)c(Cl)c2O)c(O)c1Cl,1.53% (active)
2,COCCCNC1=C(C#N)C(=O)NC(c2cccs2)S1 (stereo not given),89% (inactive)
3,COc1ccc2oc3c(ccc[n+]3C)c(=O)c2c1,85.9% (inactive)
4,O=[N+]([O-])c1cccc(N=Cc2ccccc2)c1,103% (inactive)
5,NC1=NC(c2ccccc2)N=C(Nc2ccccc2)N1 (stereo not given),98.4% (inactive) and 106% (inactive)
6,O=C1C2=C(Nc3cc(Cl)ccc3N2)OC1c1c[nH]c2ccc(COc3ccccc3)cc12 (stereo not given),68.4% (inactive)
7,NCCSSC/C=C\CSSCCN,86.4% (inactive)
8,Clc1ccc2sc(-c3ccccc3)nc2c1,56.8% (inactive)
9,CCN(C)c1ccccc1,105% (inactive)
10,Nc1ccc(Cl)c(S(=O)(=O)O)c1,92.4% (inactive)
11,COc1ccc(C(=O)C(O)c2ccc(OC)cc2)cc1 (stereo not given),103% (inactive) and 92.8% (inactive)
12,Cc1cc(Cl)nc(Nc2ccccc2)n1,90.4% (inactive)
13,CCCCNC(=O)c1ccccc1C,96.9% (inactive)
14,CCCC(=O)OCC(COC(=O)CCC)OC(=O)CCC,85.3% (inactive)
15,CCOC(=O)c1csc(N)n1,104% (inactive) and 98.5% (inactive)
16,COc1cc([C@@H]2c3cc4c(cc3[C@H](O)[C@H]3COC(=O)[C@@H]23)OCO4)cc(OC)c1OC,40.1% (inactive) and 71.1% (inactive)
17,Cc1cccc(Cl)c1N,110% (inactive)
18,CCN(CC)C(=S)SCCO,101% (inactive)
19,O=[N+]([O-])c1ccc(NC2CCCCC2)nc1,102% (inactive)
20,C#CCOC(=O)C(N)CS (stereo not given),119% (inactive)

row,Structure (SMILES),growth
1,N=C(N)N1CCc2ccccc2C1,86.2% (inactive) and 101% (inactive)
2,CCC/C(=N/NC(N)=O)c1ccco1,72.6% (inactive)
3,S=c1nn[nH]n1C1CCCCC1,124% (inactive)
4,CC(=O)C[n+]1ccccc1Sc1ccc(Cl)cc1,84.8% (inactive)
5,Cc1c(Cl)cc(Cl)c(N)c1Cl,104% (inactive)
6,O=C(O)c1cccc(Br)c1,92.3% (inactive) and 83.4% (inactive)
7,CCOC(=O)C(N)Cc1cc(I)c(O)c(I)c1 (stereo not given),105% (inactive) and 111% (inactive)
8,O=[N+]([O-])c1ccc(N/N=C/C2CCCCCC2)c([N+](=O)[O-])c1,84% (inactive)
9,COC(=O)CCOc1ccccc1,103% (inactive)
10,O=[N+]([O-])c1ccc(N2CCN=N2)cc1,67.3% (inactive)
11,CCc1ccc(OC(=O)CCl)cc1,100% (inactive)
12,COc1ccc([N+](=O)[O-])cc1OC,103% (inactive) and 102% (inactive)
13,COc1ccc(S(=O)(=O)c2ccc(F)cc2)cc1,99% (inactive)
14,COCCNC(C)=O,89.5% (inactive)
15,CC1(C)OC(=O)C(=Cc2ccc(C#N)cc2)C(=O)O1,86.4% (inactive) and 102% (inactive)
16,CCCCCc1cc[n+](CC(=O)c2ccccc2)cc1,95.4% (inactive) and 101% (inactive)
17,N#Cc1c[nH]n2ccnc12,92.3% (inactive)
18,S=c1ccc2ccccc2[nH]1,90.1% (inactive) and 91.2% (inactive)
19,Cc1ccc([N+](=O)[O-])cc1Br,89.1% (inactive)
20,Nc1nc(-c2ccccn2)cc(-c2cc(-c3ccccn3)nc(N)n2)n1,109% (inactive)
